Measured values from the supplement of paper PMC11732987, “Enantioselective OTUD7B fragment discovery through chemoproteomics screening and high-throughput optimisation” (Communications Chemistry, 2025).

What was measured:
Assay in all cases: log2 ratio of Biotin-Ahx-Ub-VS probe labelling (fragment/DMSO); higher = less target engagement (more negative = stronger competition), active = hit call of the paper (q ≤ 0.05, log2 ratio ≤ -1)
Conditions in all cases: compound concentration: 200 uM; treatment time: 3 h
[1] = molecular target: T1, USP19 (UniProt O94966)
T1 sequence (whole entry): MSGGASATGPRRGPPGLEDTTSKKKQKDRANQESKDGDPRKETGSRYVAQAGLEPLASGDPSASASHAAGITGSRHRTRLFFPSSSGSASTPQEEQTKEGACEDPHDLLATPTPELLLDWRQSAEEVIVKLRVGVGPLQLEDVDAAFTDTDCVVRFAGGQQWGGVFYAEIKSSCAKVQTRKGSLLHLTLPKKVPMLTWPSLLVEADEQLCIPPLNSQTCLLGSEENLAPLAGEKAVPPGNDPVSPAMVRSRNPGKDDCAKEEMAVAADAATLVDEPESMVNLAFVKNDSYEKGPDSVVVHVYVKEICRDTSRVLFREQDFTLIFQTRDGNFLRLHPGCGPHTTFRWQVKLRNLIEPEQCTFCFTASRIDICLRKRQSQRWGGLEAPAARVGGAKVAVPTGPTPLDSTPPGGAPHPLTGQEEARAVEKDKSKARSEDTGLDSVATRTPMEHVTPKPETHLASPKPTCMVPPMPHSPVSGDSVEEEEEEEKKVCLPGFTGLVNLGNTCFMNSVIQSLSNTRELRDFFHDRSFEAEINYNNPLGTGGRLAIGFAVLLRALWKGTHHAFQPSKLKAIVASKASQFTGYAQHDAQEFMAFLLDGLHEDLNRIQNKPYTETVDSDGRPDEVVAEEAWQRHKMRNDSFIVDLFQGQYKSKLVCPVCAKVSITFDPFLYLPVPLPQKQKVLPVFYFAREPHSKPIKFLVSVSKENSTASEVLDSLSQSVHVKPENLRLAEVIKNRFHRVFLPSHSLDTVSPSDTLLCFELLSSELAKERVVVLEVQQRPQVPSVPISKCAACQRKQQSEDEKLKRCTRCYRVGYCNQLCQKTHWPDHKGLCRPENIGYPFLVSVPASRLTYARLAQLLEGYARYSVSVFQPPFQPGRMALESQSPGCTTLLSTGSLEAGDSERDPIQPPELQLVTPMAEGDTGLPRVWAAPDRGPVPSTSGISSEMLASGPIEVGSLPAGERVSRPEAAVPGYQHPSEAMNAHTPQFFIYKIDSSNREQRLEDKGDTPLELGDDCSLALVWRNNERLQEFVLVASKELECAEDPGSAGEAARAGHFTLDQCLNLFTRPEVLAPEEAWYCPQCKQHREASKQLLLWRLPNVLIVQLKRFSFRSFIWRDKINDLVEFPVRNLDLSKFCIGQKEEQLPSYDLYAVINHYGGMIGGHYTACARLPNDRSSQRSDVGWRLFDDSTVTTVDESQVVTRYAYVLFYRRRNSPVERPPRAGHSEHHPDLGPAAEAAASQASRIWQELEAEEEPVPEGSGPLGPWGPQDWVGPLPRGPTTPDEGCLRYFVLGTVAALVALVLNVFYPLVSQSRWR
Outline: (§1)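 The table lists average log2 ratios of fragment over vehicle, from an unpaired t-test on global-median-normalised Spectronaut label-free quantities. Proteins with ≥2 unique peptides were used. Samples were HEK293T lysate (495 µg) treated in triplicate with fragment at 200 µM or vehicle for 3 h, then with Biotin-Ahx-Ub-VS (0.5 µM final) for 1 h, with labelled DUBs NeutrAvidin-enriched and run by diaPASEF LC-MS/MS.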

[2] = molecular target: T2, USP22 (UniProt Q9UPT9)
T2 sequence (whole entry): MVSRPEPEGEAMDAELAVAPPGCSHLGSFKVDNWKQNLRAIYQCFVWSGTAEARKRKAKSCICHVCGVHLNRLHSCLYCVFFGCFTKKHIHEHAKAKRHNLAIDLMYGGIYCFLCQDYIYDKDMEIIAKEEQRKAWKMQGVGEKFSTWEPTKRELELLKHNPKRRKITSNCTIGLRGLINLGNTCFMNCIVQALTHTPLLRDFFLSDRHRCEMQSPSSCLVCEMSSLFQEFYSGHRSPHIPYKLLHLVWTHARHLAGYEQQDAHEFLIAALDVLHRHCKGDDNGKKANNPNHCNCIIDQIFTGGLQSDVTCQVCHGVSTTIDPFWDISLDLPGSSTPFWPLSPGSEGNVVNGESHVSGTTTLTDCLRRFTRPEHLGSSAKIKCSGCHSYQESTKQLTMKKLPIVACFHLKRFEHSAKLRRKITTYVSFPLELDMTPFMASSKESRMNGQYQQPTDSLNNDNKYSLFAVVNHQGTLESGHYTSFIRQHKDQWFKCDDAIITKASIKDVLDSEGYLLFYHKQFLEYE
Outline: as §1

[3] = molecular target: USP24 (UniProt Q9UPU5)
Sequence of USP24 (Q9UPU5 whole entry): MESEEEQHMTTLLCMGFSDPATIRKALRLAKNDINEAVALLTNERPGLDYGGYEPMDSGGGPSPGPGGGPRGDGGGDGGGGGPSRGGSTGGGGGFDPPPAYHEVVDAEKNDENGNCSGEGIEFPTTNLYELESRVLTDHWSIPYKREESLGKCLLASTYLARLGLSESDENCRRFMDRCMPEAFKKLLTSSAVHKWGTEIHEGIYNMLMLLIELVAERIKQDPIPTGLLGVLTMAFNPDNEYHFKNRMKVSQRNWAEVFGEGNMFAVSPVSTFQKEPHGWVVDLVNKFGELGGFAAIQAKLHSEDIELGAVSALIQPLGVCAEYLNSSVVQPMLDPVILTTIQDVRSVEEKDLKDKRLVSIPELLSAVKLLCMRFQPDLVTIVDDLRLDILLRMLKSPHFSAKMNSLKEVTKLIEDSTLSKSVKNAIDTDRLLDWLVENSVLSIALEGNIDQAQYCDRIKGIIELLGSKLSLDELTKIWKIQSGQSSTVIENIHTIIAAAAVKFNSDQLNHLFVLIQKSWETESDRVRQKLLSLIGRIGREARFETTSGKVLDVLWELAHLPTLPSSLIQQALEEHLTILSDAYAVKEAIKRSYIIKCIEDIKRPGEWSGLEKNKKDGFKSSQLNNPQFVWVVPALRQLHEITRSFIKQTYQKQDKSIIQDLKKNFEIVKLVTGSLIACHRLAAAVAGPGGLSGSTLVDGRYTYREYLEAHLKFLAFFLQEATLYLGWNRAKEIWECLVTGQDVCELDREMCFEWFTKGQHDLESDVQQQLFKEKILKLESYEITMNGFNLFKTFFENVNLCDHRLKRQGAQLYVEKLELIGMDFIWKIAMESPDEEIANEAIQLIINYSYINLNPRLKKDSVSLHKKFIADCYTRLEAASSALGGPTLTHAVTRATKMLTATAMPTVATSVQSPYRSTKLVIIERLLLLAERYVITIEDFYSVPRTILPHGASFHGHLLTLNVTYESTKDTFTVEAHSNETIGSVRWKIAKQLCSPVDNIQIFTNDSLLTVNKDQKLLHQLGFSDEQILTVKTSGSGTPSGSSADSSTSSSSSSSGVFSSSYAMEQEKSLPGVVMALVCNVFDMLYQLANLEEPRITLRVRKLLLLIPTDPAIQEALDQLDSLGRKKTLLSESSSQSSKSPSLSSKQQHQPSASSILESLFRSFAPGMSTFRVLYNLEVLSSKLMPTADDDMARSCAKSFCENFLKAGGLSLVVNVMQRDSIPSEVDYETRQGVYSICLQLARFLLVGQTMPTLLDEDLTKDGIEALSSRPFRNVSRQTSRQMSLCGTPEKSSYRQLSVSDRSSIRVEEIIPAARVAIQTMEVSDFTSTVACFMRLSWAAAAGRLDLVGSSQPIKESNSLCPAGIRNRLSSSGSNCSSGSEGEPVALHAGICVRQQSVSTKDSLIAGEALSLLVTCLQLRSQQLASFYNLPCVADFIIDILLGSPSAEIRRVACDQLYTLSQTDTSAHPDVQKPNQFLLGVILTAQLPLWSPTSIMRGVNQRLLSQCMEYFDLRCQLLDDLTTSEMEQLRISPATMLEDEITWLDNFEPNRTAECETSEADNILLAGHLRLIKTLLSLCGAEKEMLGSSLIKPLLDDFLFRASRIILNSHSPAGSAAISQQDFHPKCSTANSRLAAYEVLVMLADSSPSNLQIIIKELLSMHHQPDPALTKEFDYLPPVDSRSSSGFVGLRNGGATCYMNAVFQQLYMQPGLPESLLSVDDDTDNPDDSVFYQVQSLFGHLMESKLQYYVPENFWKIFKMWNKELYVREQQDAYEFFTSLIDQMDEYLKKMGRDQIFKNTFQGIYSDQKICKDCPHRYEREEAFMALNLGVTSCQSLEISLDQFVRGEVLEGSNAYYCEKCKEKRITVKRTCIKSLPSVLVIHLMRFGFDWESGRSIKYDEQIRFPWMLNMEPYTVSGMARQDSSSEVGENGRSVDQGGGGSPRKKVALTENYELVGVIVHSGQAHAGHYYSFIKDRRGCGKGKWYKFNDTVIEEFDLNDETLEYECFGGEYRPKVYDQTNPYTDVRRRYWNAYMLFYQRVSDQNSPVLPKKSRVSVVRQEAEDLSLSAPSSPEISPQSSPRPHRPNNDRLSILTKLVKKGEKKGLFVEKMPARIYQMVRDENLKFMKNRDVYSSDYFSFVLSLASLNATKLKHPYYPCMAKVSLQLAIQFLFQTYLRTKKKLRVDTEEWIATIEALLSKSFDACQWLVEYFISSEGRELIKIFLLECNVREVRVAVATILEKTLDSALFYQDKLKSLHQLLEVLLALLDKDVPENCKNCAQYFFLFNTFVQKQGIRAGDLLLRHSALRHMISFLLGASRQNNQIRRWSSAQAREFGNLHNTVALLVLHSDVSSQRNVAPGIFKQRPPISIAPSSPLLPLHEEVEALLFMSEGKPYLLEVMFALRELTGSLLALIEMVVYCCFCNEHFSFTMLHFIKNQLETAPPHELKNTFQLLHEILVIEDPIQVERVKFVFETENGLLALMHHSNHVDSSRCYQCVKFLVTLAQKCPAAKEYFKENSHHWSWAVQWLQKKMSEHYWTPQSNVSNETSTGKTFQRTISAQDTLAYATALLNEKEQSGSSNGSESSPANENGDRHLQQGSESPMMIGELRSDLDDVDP
Outline: as §1

[4] = molecular target: T3, USP25 (UniProt Q9UHP3)
T3 sequence (whole entry): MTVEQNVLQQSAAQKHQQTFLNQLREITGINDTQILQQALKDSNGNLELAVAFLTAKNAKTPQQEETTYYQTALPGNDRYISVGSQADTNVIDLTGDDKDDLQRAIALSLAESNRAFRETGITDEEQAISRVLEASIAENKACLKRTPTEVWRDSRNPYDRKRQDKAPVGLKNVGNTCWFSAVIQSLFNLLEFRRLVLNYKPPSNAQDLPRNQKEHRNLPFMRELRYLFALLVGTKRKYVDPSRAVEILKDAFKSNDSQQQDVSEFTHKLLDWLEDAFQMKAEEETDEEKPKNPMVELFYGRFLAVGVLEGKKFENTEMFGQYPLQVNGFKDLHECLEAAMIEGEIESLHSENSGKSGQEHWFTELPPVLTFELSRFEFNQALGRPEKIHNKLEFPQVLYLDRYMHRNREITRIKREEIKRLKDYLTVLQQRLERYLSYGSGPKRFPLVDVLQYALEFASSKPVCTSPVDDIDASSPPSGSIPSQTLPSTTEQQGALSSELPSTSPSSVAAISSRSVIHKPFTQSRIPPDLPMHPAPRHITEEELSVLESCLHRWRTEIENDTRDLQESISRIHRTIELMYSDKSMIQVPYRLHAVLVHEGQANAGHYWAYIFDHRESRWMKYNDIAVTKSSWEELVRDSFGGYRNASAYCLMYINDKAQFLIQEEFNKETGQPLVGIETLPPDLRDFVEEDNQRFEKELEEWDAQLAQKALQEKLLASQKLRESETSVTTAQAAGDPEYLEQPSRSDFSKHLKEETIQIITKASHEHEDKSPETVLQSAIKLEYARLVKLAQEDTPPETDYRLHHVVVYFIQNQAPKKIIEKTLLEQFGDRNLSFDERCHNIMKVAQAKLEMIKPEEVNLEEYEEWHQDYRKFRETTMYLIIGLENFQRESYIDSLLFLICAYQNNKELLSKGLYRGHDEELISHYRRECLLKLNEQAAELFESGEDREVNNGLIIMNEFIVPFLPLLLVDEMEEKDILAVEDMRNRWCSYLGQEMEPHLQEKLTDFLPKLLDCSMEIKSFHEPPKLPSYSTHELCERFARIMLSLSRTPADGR
Outline: as §1

[5] = molecular target: T4, USP28 (UniProt Q96RU2)
T4 sequence (whole entry): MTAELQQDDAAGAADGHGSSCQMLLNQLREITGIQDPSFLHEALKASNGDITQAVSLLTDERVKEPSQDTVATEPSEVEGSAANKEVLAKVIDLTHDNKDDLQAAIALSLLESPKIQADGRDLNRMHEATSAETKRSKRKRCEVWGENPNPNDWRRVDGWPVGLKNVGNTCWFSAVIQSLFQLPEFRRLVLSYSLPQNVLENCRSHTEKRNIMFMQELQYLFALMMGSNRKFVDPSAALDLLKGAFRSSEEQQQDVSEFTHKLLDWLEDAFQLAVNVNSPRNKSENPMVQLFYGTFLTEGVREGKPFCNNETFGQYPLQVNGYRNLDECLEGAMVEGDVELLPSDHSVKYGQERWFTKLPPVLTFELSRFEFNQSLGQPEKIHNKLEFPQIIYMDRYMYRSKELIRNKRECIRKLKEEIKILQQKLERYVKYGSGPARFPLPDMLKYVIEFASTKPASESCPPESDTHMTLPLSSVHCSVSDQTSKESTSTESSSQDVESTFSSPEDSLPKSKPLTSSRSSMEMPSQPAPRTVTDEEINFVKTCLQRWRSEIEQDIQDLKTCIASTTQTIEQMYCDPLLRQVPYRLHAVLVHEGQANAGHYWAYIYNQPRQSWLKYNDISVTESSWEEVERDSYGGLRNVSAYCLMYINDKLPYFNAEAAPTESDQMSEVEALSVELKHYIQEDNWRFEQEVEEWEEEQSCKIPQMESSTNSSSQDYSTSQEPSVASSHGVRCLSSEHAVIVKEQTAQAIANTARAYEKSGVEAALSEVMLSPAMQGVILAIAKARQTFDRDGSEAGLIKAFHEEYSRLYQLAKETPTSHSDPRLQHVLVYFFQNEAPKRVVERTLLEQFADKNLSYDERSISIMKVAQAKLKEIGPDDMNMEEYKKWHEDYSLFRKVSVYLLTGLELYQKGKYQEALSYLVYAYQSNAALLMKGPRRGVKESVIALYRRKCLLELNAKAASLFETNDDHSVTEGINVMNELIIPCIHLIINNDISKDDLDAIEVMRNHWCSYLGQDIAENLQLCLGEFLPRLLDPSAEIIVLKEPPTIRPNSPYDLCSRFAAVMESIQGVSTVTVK
Outline: as §1

Measured: log2 ratio of Biotin-Ahx-Ub-VS probe labelling

CC(NC(=O)CCl)c1cnn(C2CC2)c1 (stereo not given)
inactive: [1] -0.305 | [2] -0.22 | [3] -0.409 | [4] -0.784 | [5] -0.621
